Results taken from the supplement of paper PMC8007513.
Structures can show the parent of a compound that is named as a salt. ± gives the standard error. The whole screen tested about 1,300 compounds, of which about 130 (10%) showed an effect of 50% or more. For the sample, strong results were picked, then their nearest neighbours and some compounds at random.

Test system: Trichoderma virens ATCC 9645
Test: growth yield (OD600) with compound + IPBC relative to untreated control; higher = less growth inhibition
Details: compound concentration: 100 uM, IPBC concentration: 200 ng/ml
Procedure, shortened: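 Library compounds (100 μM final), with or without a co-applied biocide (200 ng ml^−1), were added to 100 μl aliquots of Trichoderma virens ATCC 9645 spores at 15,000 spores ml^−1 in potato dextrose broth. Cultures were grown at 30 °C in 96-well plates, and OD600 was measured at 40 h and 72 h. Each growth value is a mean of duplicate screens, expressed relative to the control with neither agent.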

Compound	growth yield (40 h) [%]	growth yield (72 h) [%]
CC[C@@]1([C@@H]2O[C@@H]([C@H]3O[C@@](O)(CO)[C@H](C)C[C@@H]3C)C[C@@H]2C)CC[C@H]([C@]2(C)CC[C@]3(C[C@H](O)[C@@H](C)[C@@H]([C@@H](C)[C@@H](OC)[C@H](C)C(=O)O)O3)O2)O1 [Monensin sodium salt] + CCCCNC(=O)OCC#CI [3-iodo-2-propynyl butylcarbamate (IPBC)]	79.4 ± 9.8	89.6 ± 9.2
CCCCCCNC(=O)n1cc(F)c(=O)[nH]c1=O [Carmofur] + CCCCNC(=O)OCC#CI [3-iodo-2-propynyl butylcarbamate (IPBC)]	21.9 ± 0.95	31.4 ± 0.32
CCN1CCCC(OC(=O)C(c2ccccc2)c2ccccc2)C1 (stereo not drawn) [Piperidolate hydrochloride] + CCCCNC(=O)OCC#CI [3-iodo-2-propynyl butylcarbamate (IPBC)]	85.5 ± 1.6	94.08 ± 0.73
CN1CCN(C(c2ccccc2)c2ccc(Cl)cc2)CC1 (stereo not drawn) [Chlorcyclizine hydrochloride] + CCCCNC(=O)OCC#CI [3-iodo-2-propynyl butylcarbamate (IPBC)]	76.9 ± 1.6	91.6 ± 2.6
CC(Cc1cccc(C(F)(F)F)c1)NCCOC(=O)c1ccccc1 (stereo not drawn) [Benfluorex] + CCCCNC(=O)OCC#CI [3-iodo-2-propynyl butylcarbamate (IPBC)]	56.4 ± 1.8	81.8 ± 1.5
C=C1C[C@@H]2[C@H](CC[C@]3(C)C(=O)CC[C@@H]23)[C@@]2(C)C=CC(=O)C=C12 [Exemestane] + CCCCNC(=O)OCC#CI [3-iodo-2-propynyl butylcarbamate (IPBC)]	63.5 ± 0.64	77.6 ± 1.5
Cc1cccc(CN2CCN(C(c3ccccc3)c3ccc(Cl)cc3)CC2)c1 (stereo not drawn) [Meclozine dihydrochloride] + CCCCNC(=O)OCC#CI [3-iodo-2-propynyl butylcarbamate (IPBC)]	3.02 ± 1.1	3.78 ± 0.63
CNCCc1ccccn1 [Betahistine mesylate] + CCCCNC(=O)OCC#CI [3-iodo-2-propynyl butylcarbamate (IPBC)]	88 ± 8.3	92 ± 5.6
Cc1cccc(N(C)C(=S)Oc2ccc3ccccc3c2)c1 [Tolnaftate] + CCCCNC(=O)OCC#CI [3-iodo-2-propynyl butylcarbamate (IPBC)]	0	35.9 ± 0.84
CN1CCCN(C(c2ccccc2)c2ccc(Cl)cc2)CC1 (stereo not drawn) [Homochlorcyclizine dihydrochloride] + CCCCNC(=O)OCC#CI [3-iodo-2-propynyl butylcarbamate (IPBC)]	58.5 ± 2.2	89.9 ± 1.6
COc1ccc([C@@H]2CC(=O)c3c(O)cc(O[C@@H]4O[C@H](CO[C@@H]5O[C@@H](C)[C@H](O)[C@@H](O)[C@H]5O)[C@@H](O)[C@H](O)[C@H]4O)cc3O2)cc1O [Hesperidin] + CCCCNC(=O)OCC#CI [3-iodo-2-propynyl butylcarbamate (IPBC)]	86.41 ± 0.64	92.6 ± 2.2
CN(C)/N=N/c1[nH]cnc1C(N)=O [Dacarbazine] + CCCCNC(=O)OCC#CI [3-iodo-2-propynyl butylcarbamate (IPBC)]	86.25 ± 0.48	93.03 ± 0.52
CC(C(=O)O)c1ccc(C(=O)c2ccccc2)s1 (stereo not drawn) [Tiaprofenic acid] + CCCCNC(=O)OCC#CI [3-iodo-2-propynyl butylcarbamate (IPBC)]	77.83 ± 0.32	83.38 ± 0.32
CCOc1cc(CC(=O)N[C@@H](CC(C)C)c2ccccc2N2CCCCC2)ccc1C(=O)O [Repaglinide] + CCCCNC(=O)OCC#CI [3-iodo-2-propynyl butylcarbamate (IPBC)]	104 ± 7.3	104 ± 4.8
O=C(O)CCCC[C@@H]1SC[C@@H]2NC(=O)N[C@@H]21 [Biotin] + CCCCNC(=O)OCC#CI [3-iodo-2-propynyl butylcarbamate (IPBC)]	85.3 ± 3.3	91.03 ± 0.84
CCCCCOC(=O)Nc1nc(=O)n([C@@H]2O[C@H](C)[C@@H](O)[C@H]2O)cc1F [Capecitabine] + CCCCNC(=O)OCC#CI [3-iodo-2-propynyl butylcarbamate (IPBC)]	99.28 ± 0.48	98.58 ± 0.84
O=C(NCNC(=O)NC1C(=O)NC(=O)N1CO)NC1C(=O)NC(=O)N1CO (stereo not drawn) [Imidurea] + CCCCNC(=O)OCC#CI [3-iodo-2-propynyl butylcarbamate (IPBC)]	89 ± 7	92.5 ± 5.5
CC(C)(C)C(=O)OCOC(=O)[C@@H]1N2C(=O)[C@@H](NC(=O)[C@H](N)c3ccccc3)[C@H]2SC1(C)C [Pivampicillin] + CCCCNC(=O)OCC#CI [3-iodo-2-propynyl butylcarbamate (IPBC)]	125 ± 1.3	119.9 ± 0.73
O=C([O-])c1ccccc1-c1c2cc(Br)c(=O)cc-2oc2[c]([Hg+])c([O-])c(Br)cc12.[Na+].[Na+].[OH-] [Merbromin] + CCCCNC(=O)OCC#CI [3-iodo-2-propynyl butylcarbamate (IPBC)]	5.4 ± 0.64	3.99 ± 0.21
CNCC[C@@H](Oc1cccc2ccccc12)c1cccs1 [(R)-Duloxetine hydrochloride] + CCCCNC(=O)OCC#CI [3-iodo-2-propynyl butylcarbamate (IPBC)]	61.6 ± 3.8	90.3 ± 0.1
C[C@@H](O[C@H]1OCCN(Cc2n[nH]c(=O)[nH]2)[C@H]1c1ccc(F)cc1)c1cc(C(F)(F)F)cc(C(F)(F)F)c1 [Aprepitant] + CCCCNC(=O)OCC#CI [3-iodo-2-propynyl butylcarbamate (IPBC)]	113 ± 12	104 ± 8.8
CCCc1cc(=O)[nH]c(=S)[nH]1 [Propylthiouracil] + CCCCNC(=O)OCC#CI [3-iodo-2-propynyl butylcarbamate (IPBC)]	90.1 ± 11	93 ± 6.4
Cc1cccc(Nc2ccncc2S(=O)(=O)NC(=O)NC(C)C)c1 [Torsemide] + CCCCNC(=O)OCC#CI [3-iodo-2-propynyl butylcarbamate (IPBC)]	95.3	114 ± 17
CCCCN(CCCC)CCC(O)c1cc2c(Cl)cc(Cl)cc2c2cc(C(F)(F)F)ccc12 (stereo not drawn) [Halofantrine hydrochloride] + CCCCNC(=O)OCC#CI [3-iodo-2-propynyl butylcarbamate (IPBC)]	13.8 ± 0.16	7.66 ± 1.1
